According to PubChem BioAssay (Tox21):
Results filed as inconclusive are left out. Entries that show only a call come without a potency. Active and inactive are the calls of the source. Unless noted, calls follow the shape of the dose curve; as a rule, active = well fitted curve in the direction sought with a large enough effect in the repeat runs; inconclusive = weak or mixed curves; inactive = no such curve, though single readings can be large; an effect the other way counts as inactive or inconclusive. Non-standard residues stand in square brackets, D forms with d. Residues, ends and D or L forms follow the SMILES beside them. pGlu = O=C1CC[C@@H](C(=O)O)N1

Columns and labels:
[1] = qHTS assay for small molecule agonists of the p53 signaling pathway (AID 651631; calls by dose curve; also: nearly all actives have a fitted effect of over 15% in size)
Outline: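 Agonist mode screen using a stably integrated beta-lactamase gene under p53 response elements in HCT-116 cells. Compound exposure lasts 16 h at 37 °C; fluorescence intensity is measured following 2 h FRET substrate loading.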

[2] = qHTS assay for small molecules that induce genotoxicity in human embryonic kidney cells expressing luciferase-tagged ATAD5 (AID 651632); also: nearly all actives have a fitted effect of over 15% in size
Outline: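 Cells were seeded at 2,000 per well, dosed with compound, and incubated 16 hr at 37C in 5% CO2. Luciferase activity was then quantified after a 30 min room-temperature incubation with Amplite.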

[3] = qHTS assay for small molecule agonists of the p53 signaling pathway - cell viability (AID 651633; calls by dose curve;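 also: p53RE-bla HCT reporter cells with a stable beta-lactamase p53 reporter; nearly all actives have a fitted effect of over 30% in size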)
Outline: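 p53RE-bla cells were treated with compound for 16 hours at 37 C. Cytotoxicity was then measured as CellTiter-Glo luminescence after 30 min at room temperature.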

[4] = qHTS assay for small molecules that induce genotoxicity in human embryonic kidney cells expressing luciferase-tagged ATAD5 - cell viability (AID 651634; calls by dose curve; also: nearly all actives have a fitted effect of over 25% in size)
Outline: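 Cells (HEK293T, luciferase-tagged ATAD5) are seeded at 2,000 per well, dosed with compound or DMSO vehicle, and incubated 15.5 hr at 37C and 5% CO2. CellTiter-Fluor is added for 30 min before fluorescence is measured.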

[5] = qHTS assay for small molecule disruptors of the mitochondrial membrane potential - cell viability (AID 720634; calls by dose curve; also: nearly all actives have a fitted effect of over 20% in size; also: potency is read from the fitted curve at half-maximal effect)
Outline: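 Cytotoxicity was measured by ATP quantitation in HepG2 wells that had first been treated with compound for 1 hr and stained with m-MPI dye; CellTiter-Glo incubation was 30 min at room temperature.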

[6] = qHTS assay to test for compound auto fluorescence at 590 nm (red) in HepG2 cells (AID 720674)
Outline: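 HepG2 cells, 2,000 per well in MEM with 10% FBS, attached overnight at 37 C, then got 23 nL compound or DMSO. After 1 hr at 37 C, 5% CO2, red fluorescence was read at 540/590 nm against Rose Bengal sodium as reference.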

[7] = qHTS assay to test for compound auto fluorescence at 535 nm (green) in HepG2 cells (AID 720675)
[8] = qHTS assay to test for compound auto fluorescence at 460 nm (blue) in HEK293 cells (AID 720678)
Outline: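 HEK293 cells (2,000 per well, medium with 10% dialyzed FBS) attached for 4-5 hr at 37C, then received compound and stood overnight at 37C, 5% CO2. Blue fluorescence was read at Ex/Em 405/460 nm and expressed relative to triamterene.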

[9] = qHTS assay to test for compound auto fluorescence at 590 nm (red) in HEK293 cells (AID 720679)
Outline: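 HEK293 cells (2,000/well, medium with 10% dialyzed FBS) attached for 4-5 hr at 37C, received 23 nL compound and were incubated overnight at 37C, 5% CO2. Red fluorescence was then read at 540/590nm Ex/Em, referenced to Rose Bengal sodium.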

[10] = qHTS assay to test for compound auto fluorescence at 535 nm (green) in HEK293 cells (AID 720680)
[11] = qHTS assay to test for compound auto fluorescence at 460 nm (blue) in HEK293 cell free culture (AID 720681)
Outline: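 Compounds were added to cell-free DMEM with 10% FBS and fluorescence read directly. The blue channel used 405 nm excitation and 460 nm emission, with triamterene as the reference fluorophore.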

[12] = qHTS assay to test for compound auto fluorescence at 535 nm (green) in HEK293 cell free culture (AID 720682)
Outline: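 No cells present: wells hold DMEM supplemented with 10% FBS, into which compound or vehicle is pinned. Green emission is then recorded (485 nm excitation, 535 nm emission) and scaled to fluorescein.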

[13] = qHTS assay to test for compound auto fluorescence at 590 nm (red) in HEK293 cell free culture (AID 720683)
Outline: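 Cell-free wells of DMEM with 10% FBS received compound, and intrinsic fluorescence was read at excitation/emission 540/590 nm. Values expressed as equivalence to Rose Bengal sodium.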

[14] = qHTS assay to test for compound auto fluorescence at 590 nm (red) in HepG2 cell free culture (AID 720684)
Outline: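 Auto fluorescence equivalency versus Rose Bengal sodium, red channel Ex/Em 540/590 nm; compounds in cell-free MEM/10% FBS; DMSO vehicle control.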

[15] = qHTS assay to test for compound auto fluorescence at 535 nm (green) in HepG2 cell free culture (AID 720686)
[16] = qHTS assay to test for compound auto fluorescence at 460 nm (blue) in HepG2 cells (AID 720687)
Outline: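 HepG2 cells in MEM with 10% FBS, attached overnight at 37 C, were exposed to compound or DMSO for 1 hr at 37 C, 5% CO2. Blue fluorescence was read at 405/460 nm, with triamterene as reference fluorophore.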

[17] = target: Glucocorticoid receptor (Homo sapiens) (UniProt P04150); test: qHTS assay to identify small molecule agonists of the glucocorticoid receptor (GR) signaling pathway (AID 720691; active = well fitted activation curve with a large enough effect in the signal ratio in the repeat runs, not every such curve was filed as active; the % refers to the signal ratio); conditions: GR-bla HeLa, beta-lactamase reporter ratio, 18 h; activation: at 62.4 µM (top of the series)
Chain of Glucocorticoid receptor (Homo sapiens) (P04150 whole entry, looked up): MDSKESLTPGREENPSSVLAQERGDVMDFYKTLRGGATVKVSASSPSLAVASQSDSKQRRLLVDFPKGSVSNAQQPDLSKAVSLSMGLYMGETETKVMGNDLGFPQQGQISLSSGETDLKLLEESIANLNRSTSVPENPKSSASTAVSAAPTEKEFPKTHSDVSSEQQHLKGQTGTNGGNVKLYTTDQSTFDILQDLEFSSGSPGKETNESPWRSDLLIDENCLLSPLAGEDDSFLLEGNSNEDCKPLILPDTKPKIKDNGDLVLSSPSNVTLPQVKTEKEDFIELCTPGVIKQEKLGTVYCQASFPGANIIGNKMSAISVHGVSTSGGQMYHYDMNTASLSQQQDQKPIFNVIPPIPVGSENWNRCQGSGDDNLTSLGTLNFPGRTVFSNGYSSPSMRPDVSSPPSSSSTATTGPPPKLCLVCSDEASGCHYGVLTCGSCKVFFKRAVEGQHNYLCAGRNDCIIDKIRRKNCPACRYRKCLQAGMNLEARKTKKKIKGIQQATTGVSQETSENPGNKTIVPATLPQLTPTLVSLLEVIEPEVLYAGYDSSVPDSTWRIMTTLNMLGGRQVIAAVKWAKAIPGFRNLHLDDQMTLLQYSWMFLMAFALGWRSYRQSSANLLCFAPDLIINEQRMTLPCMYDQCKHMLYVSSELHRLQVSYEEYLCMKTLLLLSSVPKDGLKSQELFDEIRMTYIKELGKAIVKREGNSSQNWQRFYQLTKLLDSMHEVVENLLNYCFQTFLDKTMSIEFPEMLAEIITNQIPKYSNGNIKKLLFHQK
Outline: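 Steps: seed GR-bla HeLa cells, incubate 4 h at 37 C/5% CO2; pin-transfer DMSO-dissolved compounds; incubate 18 h at 37 C; add LiveBLAzer B/G FRET substrate; after 2 h at room temperature, measure fluorescence.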

[18] = target: Glucocorticoid receptor (Homo sapiens) (UniProt P04150); test: qHTS assay to identify small molecule antagonists of the glucocorticoid receptor (GR) signaling pathway (AID 720692; active = well fitted inhibition curve with a large enough effect in the signal ratio in the repeat runs, not every such curve was filed as active; the % refers to the signal ratio; also: potency is read from the fitted curve at half-maximal effect)
Outline: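 Antagonism was scored as loss of dexamethasone-driven (5 nM final) reporter signal in HeLa cells bearing a glucocorticoid response element–beta-lactamase construct, after 18 h compound exposure at 37 C and 2 h FRET substrate loading.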

[19] = qHTS assay to test for compound auto fluorescence at 460 nm (blue) in HepG2 cell free culture (AID 720685)
Outline: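 Cell-free plates of MEM plus 10% FBS received 23 nL compound or DMSO vehicle; blue-channel (405/460 nm) intensity scored against triamterene as reference fluorophore.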

[20] = qHTS assay for small molecule disruptors of the mitochondrial membrane potential (AID 720635); also: potency is read from the fitted curve at half-maximal effect
Outline: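 HepG2 cells exposed to compound 1 hr at 37C, then Mito-MPS dye 30 min. Ratio read of aggregate (540/590 nm) versus monomer (490/535 nm) fluorescence.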

Row | Compound | Potency [1] | Potency [2] | Potency [3] | Potency [4] | Potency [5] | Potency [6] | Potency [7] | Potency [8] | Potency [9] | Potency [10] | Potency [11] | Potency [12] | Potency [13] | Potency [14] | Potency [15] | outcome [16] | Potency [17] | Potency [18] | outcome [19] | Potency [20]
1 | O=C(O)c1nc(=O)[nH]c(=O)[nH]1 | inactive | inactive | inactive | inactive | inactive | inactive | inactive | inactive | inactive | inactive | inactive | inactive | inactive | inactive | inactive | inactive | inactive | inactive | – | –
2 | CC(C)(C)CC(C)(C)c1cc(Cc2cc(C(C)(C)CC(C)(C)C)cc(-n3nc4ccccc4n3)c2O)c(O)c(-n2nc3ccccc3n2)c1 | inactive | inactive | inactive | inactive | inactive | inactive | inactive | inactive | inactive | inactive | inactive | inactive | inactive | inactive | inactive | inactive | – | – | – | –
3 | CC(O)CN(C)C (centres undefined) | inactive | inactive | inactive | inactive | inactive | inactive | – | inactive | inactive | inactive | inactive | inactive | inactive | inactive | inactive | inactive | – | – | inactive | –
4 | C#C[C@]1(OC(C)=O)CC[C@H]2[C@@H]3CCC4=CC(=O)CC[C@@H]4[C@H]3CC[C@@]21C | inactive | inactive | inactive | – | inactive | inactive | inactive | inactive | inactive | inactive | inactive | inactive | inactive | inactive | inactive | inactive | – | 2.13 µM (active) | – | inactive
5 | CCCCCCCCCCCCCCCCCC(=O)[O][Al] | inactive | inactive | inactive | inactive | inactive | inactive | – | inactive | inactive | inactive | inactive | inactive | inactive | inactive | inactive | inactive | inactive | – | inactive | –
6 | CCOC(=O)c1cc(-c2ccccc2)nc2ccc(C)cc12 | inactive | inactive | inactive | inactive | inactive | inactive | – | inactive | inactive | inactive | inactive | inactive | inactive | inactive | inactive | inactive | inactive | – | inactive | –
7 | C=C1c2c(Cl)ccc(O)c2C(O)=C2C(=O)[C@]3(O)C(O)=C(C(N)=O)C(=O)[C@@H](N(C)C)[C@@H]3[C@@H](O)[C@H]12 | inactive | inactive | inactive | inactive | inactive | inactive | – | inactive | inactive | inactive | inactive | inactive | inactive | inactive | inactive | inactive | inactive | – | inactive | –
8 | CC[C@H](C)[C@H](NC(=O)[C@H](Cc1ccccc1)NC(=O)[C@H](C)NC(=O)[C@H](CC(=O)O)NC(=O)[C@H](CCCCN)NC(=O)[C@H](CO)NC(=O)[C@@H]1CCCN1C(=O)[C@@H]1CCC(=O)N1)C(=O)NCC(=O)N[C@@H](CC(C)C)C(=O)N[C@@H](CCSC)C(N)=O ([pGlu]PSKDAFIGLM-NH2) | inactive | inactive | inactive | inactive | inactive | inactive | – | inactive | inactive | inactive | inactive | inactive | inactive | inactive | inactive | inactive | – | – | – | –
9 | Cc1ncc(COP(=O)(O)O)c(CN)c1O | inactive | inactive | inactive | inactive | – | inactive | inactive | inactive | inactive | inactive | inactive | inactive | inactive | inactive | inactive | inactive | inactive | inactive | – | –
10 | CC(C)c1nc(N(C)S(C)(=O)=O)nc(-c2ccc(F)cc2)c1/C=C/C(O)CC(O)CC(=O)O (centres undefined) | inactive | inactive | inactive | inactive | inactive | inactive | inactive | – | inactive | inactive | inactive | inactive | inactive | inactive | inactive | inactive | inactive | inactive | inactive | –
11 | CCOC(=O)C1=C[C@@H](OC(CC)CC)[C@H](NC(C)=O)[C@@H](N)C1 | inactive | inactive | inactive | inactive | inactive | inactive | – | inactive | inactive | inactive | inactive | inactive | inactive | inactive | inactive | inactive | – | inactive | inactive | –
12 | CCCCC(=O)O[C@H]1CC[C@H]2[C@@H]3CCc4cc(O)ccc4[C@H]3CC[C@]12C | inactive | inactive | inactive | – | 29.8 µM (active) | inactive | inactive | inactive | inactive | inactive | inactive | inactive | inactive | inactive | inactive | inactive | inactive | 9.52 µM (active) | inactive | 18.8 µM (active)
13 | O=S(=O)(O)Oc1ccc(C(c2ccc(OS(=O)(=O)O)cc2)c2ccccn2)cc1 | inactive | inactive | inactive | inactive | inactive | inactive | inactive | – | inactive | inactive | inactive | inactive | inactive | inactive | inactive | inactive | inactive | inactive | inactive | –
14 | C[C@]12CC[C@@H]3c4ccc(OS(=O)(=O)O)cc4CC[C@H]3[C@@H]1CCC2=O | inactive | inactive | inactive | inactive | inactive | inactive | inactive | – | inactive | inactive | inactive | inactive | inactive | inactive | inactive | inactive | inactive | – | inactive | –
